About 27,000 (9.3%) of roughly 290,000 compounds were called active. This is one part of a sample in which actives are shown more often than they occur. No stated cut-off is given here; in the data, active means inhibition mostly above about 28% (no sharp cut-off); inactive means mostly below about 43%.
Test: A qHTS for Small Molecule Inhibitors of Shiga Toxin; further: 0% is about no effect
Settings: Vero cells, Shiga toxin protein synthesis inhibition reporter; at 38.7 µM, active compounds read high

SMILES | inhibition
O=C(Nc1nnc(C2=COCCO2)o1)c1ccc([N+](=O)[O-])s1 | -3.51% (inactive)
CC(=O)N1c2ccc(S(=O)(=O)N3CCCC(C(=O)Nc4cccc(F)c4)C3)cc2CC1C (stereo not given) | -2.88% (inactive)
CCOC(=O)C1(Cc2cccc(OC)c2)CCCN(C(=O)CCSC)C1 (stereo not given) | 81.2% (active)
C/C(=N\NC(=O)CNC(=O)C(c1ccccc1)c1ccccc1)c1ccc(C)cc1 | -1.4% (inactive)
O=C(CSc1nc2ccccc2[nH]1)N/N=C/C=C\c1ccccc1[N+](=O)[O-] | 30.8% (inactive)
Cc1ccccc1CN1CCC(C(=O)Nc2ccc(Oc3cccnc3)cc2)CC1 | -3.91% (inactive)
CCOc1ccc2c(c1)C(c1ccc(C)cc1)=NNC(c1ccc(C)cc1)=N2 | 85.1% (active)
Cc1ccc(C(=O)c2c(NC(=O)c3ccncc3)sc3c2CCCC3)cc1 | -0.844% (inactive)
CCc1ccc(NC(=O)CC2C(=O)NCCN2C(=S)Nc2ccccc2)cc1 (stereo not given) | 1.19% (inactive)
O=C1CCC(=O)N(c2ccccc2)N1 | -5.13% (inactive)
CN(C)c1ccnc(Nc2ccc(F)cc2)c1C#N | 7.86% (inactive)
O=C(N/N=C/c1cccc(O)c1)c1cc2c(ccc3ccccc32)o1 | 6% (inactive)
O=[N+]([O-])c1ccc(NC(=S)N2CCN(c3ccccn3)CC2)cc1 | -11.7% (inactive)
COc1cccc(NC(=O)CN2CCN(c3nc(-c4cccc(OC)c4)cs3)CC2)c1 | -2.33% (inactive)
C=CCN1C(=NC(=O)COc2ccccc2)SC2CS(=O)(=O)CC21 (stereo not given) | -9.63% (inactive)
COc1ccc(S(=O)(=O)N2CCSCC2)cc1 | -9.94% (inactive)
CCOC(=O)C(C)n1cnc2c(nnn2-c2ccc(F)cc2)c1=O (stereo not given) | 18.3% (inactive)
COc1cccc2cc(/C(C)=N/NC(=O)c3ccco3)oc12 | 32.4% (inactive)
O=C(CN1CCN(c2ccccc2)CC1)Nc1ccc(F)cc1 | 2.65% (inactive)
COc1ccc(/C(O)=C2/C(=O)C(=O)N(c3nc(C)c(C)s3)C2c2ccco2)cc1 (stereo not given) | 30.6% (inactive)
COc1ccc(-c2nnc3n2CCCCC3)cc1 | 5.25% (inactive)
O=C1c2ccccc2C(=O)N1CCCc1nc(-c2ccccc2)no1 | 8.99% (inactive)
S=c1[nH]nc(CSCc2ccc(Cl)cc2Cl)n1-c1ccccc1 | -6.51% (inactive)
COC(=O)c1c(C)[nH]c(C(=O)/C=C/c2ccc(Cl)cc2)c1C | 54.7% (active)

SMILES | inhibition
Cc1noc(NS(=O)(=O)c2ccc(NC(=O)c3oc4ccc(F)cc4c3C)cc2)c1C | -2.45% (inactive)
Cc1c(C)c2c(OCC(=O)NCCCO)cc3c(c2oc1=O)CCC(C)(C)O3 | -7.03% (inactive)
O=C(NCc1cccnc1)Nc1ccccc1F | 19.6% (inactive)
O=C(CSc1nnc2ccccn12)c1ccccc1 | 74.7% (active)
O=C(CCCN1CCc2[nH]c3ccc(F)cc3c2C1)c1ccc(F)cc1 | -5.56% (inactive)
c1ccc2[nH]c(-c3nc4ccccc4[nH]3)nc2c1 | 107% (active)
CCC(C(=O)OC)n1cnc2scc(-c3ccc(C)cc3)c2c1=O (stereo not given) | -4.36% (inactive)
Cc1ccc(C(=O)CNc2ccc(F)cc2)cc1 | 45.5% (active)
COc1cccc(NC(=O)[C@H](Cc2c[nH]c3ccccc23)NC(=O)[C@@H]2Cc3ccccc3CN2)c1 | 9.71% (inactive)
COc1ccc(C(=O)Nc2sc(C)c(C)c2CN2CCOCC2)cc1 | 82.5% (active)
CCn1nccc1C(=O)Nc1ccc(Cl)c(Cl)c1 | 81% (active)
O=c1c2cc(-c3ccccc3)sc2nc2n1N=C(c1cccs1)CS2 | 100% (active)
COc1cc2c(cc1OC)CN(CC(=O)Nc1ccc(F)cc1)CC2 | -6.84% (inactive)
COc1ccc(S(=O)(=O)NCC(=O)NCc2cc(=O)n(C)c(=O)n2C)cc1F | -4.87% (inactive)
O=C(CN1CCN(C(=O)C2CCCO2)CC1)Nc1c(Cl)cccc1Cl (stereo not given) | -6.84% (inactive)
Cc1cc(C)nc(N/N=C/c2ccc([N+](=O)[O-])o2)n1 | 12.2% (inactive)
CC1C(=O)C(C)C(c2ccc(O)cc2)NC1c1ccc(O)cc1 (stereo not given) | -9.62% (inactive)
COc1cc2ccccc2cc1C(=O)Nc1ccccc1C | 32.5% (active)
COc1cc(-c2n[nH]c(=S)n2Cc2ccccc2)cc(OC)c1OC | -7.08% (inactive)
COC(=O)COc1ccc2c(=O)c(Oc3ccccc3Br)coc2c1 | -7.5% (inactive)
Cc1ccc(C(=O)OCC(=O)NC(=O)Cc2ccccc2)c(O)c1 | -0.702% (inactive)
CCC1=C(OC(=O)N(CC)CC)N2C(=O)OC(=NCCc3c[nH]c4ccccc34)[C@]2(C)[C@H]2C1=CC[C@H]1C(=O)N(CC)C(=O)[C@H]12 | 2.44% (inactive)
O=C(C1CCN(Cc2ccc(Cl)cc2)CC1)N1CCN(Cc2ccc3c(c2)OCO3)CC1 | -7.69% (inactive)
Cc1cc(NC(=O)CCC(=O)N(CC(=O)NCC2CCCO2)c2ccccc2)no1 (stereo not given) | -9.61% (inactive)

SMILES | inhibition
NC(=O)N/N=C\c1cccs1 | 17.5% (inactive)
Cc1nn(C(=O)c2ccoc2C)c(N)c1-c1ccccc1 | 131% (active)
Cc1nc2cc(NC(=O)Nc3cccc(F)c3)ccc2n1C | 27.6% (active)
COc1cccc(N(CC(=O)N2CCc3ccccc3C2)S(C)(=O)=O)c1 | -19.6% (inactive)
CSc1ncc(C(=O)NCCCc2ccccc2)c(C)n1 | 28.3% (inactive)
Cc1cc(=O)oc2cc(OC(C)C(=O)NCCc3ccc(S(N)(=O)=O)cc3)ccc12 (stereo not given) | -15.1% (inactive)
O=C(c1ccc2c(c1)OCO2)N1CCOCC1 | 1.95% (inactive)
CSc1ncccc1C(=O)Nc1ccc(C)cn1 | 34% (inactive)
O=C(NNc1ncnc2c1cnn2-c1ccccc1)c1ccco1 | 35.5% (inactive)
Cc1ccc(C2=Nc3c(ccc4ccccc34)C(c3ccncc3)=NN2)cc1 | 5.77% (inactive)
OCCN1CCN(C(=S)c2ccc(-c3ccccc3)cc2)CC1 | 0.879% (inactive)
COc1ccc(CN(C)C(=O)c2cc(-c3ccc(C)cc3C)nc3ccccc23)c(OC)c1OC | -8.91% (inactive)
Cc1nn(C)c(Cl)c1CN1CCC(Oc2ccc(C(=O)N3CCCC3)cc2)CC1 | -30.4% (inactive)
Cc1ccc(C(=O)c2ccc(N3CCN(C)CC3)c([N+](=O)[O-])c2)cc1 | 76.3% (active)
O=C(Nc1cc(-c2nc3ncccc3o2)ccc1Cl)c1ccco1 | -5.97% (inactive)
O=C(c1ccccc1F)N1CCN(S(=O)(=O)c2ccc(Br)cc2)CC1 | -11.4% (inactive)
O=C(CC1N=C2c3ccccc3N=C(SCc3ccccc3Cl)N2C1=O)NCc1ccco1 (stereo not given) | 38.1% (active)
Cc1cc(C)cc(NC(=O)CN2C(=O)c3ccccc3C2=O)c1 | -7.16% (inactive)
Cc1n[nH]c(=O)c2c1nnn2Cc1ccc(F)cc1 | 14.5% (inactive)
O=C(COC(=O)CCc1c[nH]c(=O)[nH]1)Nc1ccccc1Cl | -3.38% (inactive)
CC1(C)CC(=O)C2=C(C1)Nc1cc(C(=O)c3ccccc3)ccc1NC2c1ccccn1 (stereo not given) | -5.56% (inactive)
COc1ccc(N2CCN(C(=O)CCc3nc(-c4ccc(C)cc4)no3)CC2)cc1 | -8.71% (inactive)
Cc1ccccc1NC(=S)NC(=O)Cc1ccc(Cl)cc1 | -4.05% (inactive)
Cc1nn(C)cc1/C=N/NC(=O)c1sc2ccccc2c1Cl | 25% (inactive)

SMILES | inhibition
COc1cccc(CN(C)CC(O)COC(c2ccccc2)c2ccccc2C)c1 (stereo not given) | -8.7% (inactive)
CCOC(=O)C1C(c2ccc(O)cc2)NC(=O)NC1(O)C(F)(F)F (stereo not given) | -6.9% (inactive)
O=[N+]([O-])c1ccc(N/N=C/c2ccccc2)cc1 | 60.4% (active)
O=C(NCC(=O)N(c1ccccc1)C(C(=O)NCC1CCCO1)c1ccccc1)c1cccs1 (stereo not given) | -3.3% (inactive)
O=C(c1ccccc1)N1CCN(C(=O)N2CCCCC2)CC1 | -25.1% (inactive)
COc1ccc2nc(NC(=O)c3ccc(Br)s3)sc2c1 | 51.2% (active)
Cc1ccc(NNC(=O)c2cccs2)cc1Cl | 22.1% (inactive)
COc1cc(C)c(C)cc1S(=O)(=O)N1CCCc2ccccc21 | 16.5% (inactive)
Cc1ccc(-c2c3c(=O)n(C)c(=O)n(C)c3cn2-c2ccccc2O)cc1 | 38.5% (inactive)
Cc1c(C(=O)Nc2cccc(-c3nnc4n3CCCCC4)c2)oc2ccccc12 | 35% (inactive)
Cn1c(SCc2ccc(F)cc2)nnc1-c1ccncc1 | 3.38% (inactive)
CSc1ccc(/C=C/C(=O)NC23CC4CC(CC(C4)C2)C3)cc1 | 103% (active)
CCOc1c2ccc(C(=O)NCc3ccc(OC(F)(F)F)cc3)cc2nn1C | 29% (inactive)
O=C(Cn1cnc2ccccc21)Nc1ccccc1-c1ccccc1 | -2.99% (inactive)
COc1ccc(-n2ncc3c(N4CCCc5ccccc54)ncnc32)cc1 | 113% (active)
CCC1Oc2ccccc2N(CC(=O)NCCCN2CCN(CC)CC2)C1=O (stereo not given) | -4.33% (inactive)
COc1cccc(-n2c(N)cc(=O)nc2SCC(=O)Nc2cc(C)on2)c1 | 13.4% (inactive)
O=C(O)c1ccc(OCC2CCCO2)cc1 (stereo not given) | -1.54% (inactive)
O=C(O)CCC(=O)Nc1ccc(OCC2CCCO2)cc1 (stereo not given) | 4.1% (inactive)
CC1(c2ccc(Cl)cc2)NC(=O)N(CC(=O)c2ccc3c(c2)OCO3)C1=O (stereo not given) | 1.96% (inactive)
COc1ccc(C2=NN(C(=O)c3ccccc3C(=O)O)C(c3ccccc3O)C2)cc1 (stereo not given) | 162% (active)
O=C(Nc1ccnn1C1CCN(Cc2cccc(OCCO)c2)CC1)C1CCCC1 | -5.27% (inactive)
COc1ccc(C(=O)NCCSc2ccccc2C)cc1 | 47.6% (active)
